# How the values were obtained:
# Conditions in all cases: Compound Concentration (nM):1000
# MAST1 = test system: MAST1
# MEK1 = test system: T1, MEK1
# T1 construct: gene MAP2K1
# MEK2 = test system: T2, MEK2
# T2 construct: gene MAP2K2
# MEK3 = test system: T3, MEK3
# T3 construct: gene MAP2K3
# MEK4 = test system: T4, MEK4
# T4 construct: gene MAP2K4
# MEK5 = test system: T5, MEK5
# T5 construct: gene MAP2K5
# MEK6 = test system: T6, MEK6
# T6 construct: gene MAP2K6
# MELK = test system: MELK
# MERTK = test system: MERTK
# MET(M1250T) = test system: MET(M1250T)
# 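Further: KINOMEscan scanMAX binding as percent activity remaining versus control; lower means stronger binding.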
Structure (SMILES),Percent Control (MAST1) [%],Percent Control (MEK1) [%],Percent Control (MEK2) [%],Percent Control (MEK3) [%],Percent Control (MEK4) [%],Percent Control (MEK5) [%],Percent Control (MEK6) [%],Percent Control (MELK) [%],Percent Control (MERTK) [%],Percent Control (MET(M1250T)) [%]
NS(=O)(=O)c1ccc(N/N=C2\C(=O)Nc3ccc(-c4cnco4)cc32)cc1 [GW276655],75,91,92,52,84,70,72,97,60,63
O=C1Nc2ccc(C(=O)c3ccco3)cc2C1=Cc1cc(Cl)c(O)c(Cl)c1 [GW406108X],64,76,91,16,32,72,72,78,100,59
COc1cc(/C=N/Nc2ncnc3[nH]ncc23)ccc1O [GW578748X],78,78,83,79,94,0.5,83,15,100,84
CCS(=O)(=O)c1ccc(OC)c(Nc2ncc(-c3cccc(OC)c3)o2)c1 [GW580509X],93,100,100,78,100,4.6,92,100,72,100
COc1cc2ncn(-c3cc(O[C@H](C)c4ccccc4Cl)c(C(N)=O)s3)c2cc1OC [GSK237701A],96,90,90,100,91,59,84,81,28,81
NS(=O)(=O)c1ccc(N/N=C2\C(=O)Nc3ccc(Cl)cc32)cc1 [GW280670X],100,98,100,100,100,100,99,100,100,100
C/C(Nc1ccc(S(N)(=O)=O)cc1)=C1/C(=O)Nc2ccccc21 [GW335962X],77,75,81,76,39,70,74,87,100,91
Cl.O=C(O[C@H]1CN[C@H](C#Cc2cc3ncnc(Nc4ccc5c(cnn5Cc5ccccc5)c4)c3s2)C1)N1CCOCC1 [GSK200398A],44,69,79,78,97,0.4,71,86,100,86
COc1ccccc1-c1cc(/C=C2\C(=O)Nc3ncc(Br)cc32)cc(Br)c1O [GW442130X],85,74,82,72,86,64,76,94,95,96
COc1cc2ncnc(Nc3ccc4c(cnn4Cc4ccccc4)c3)c2cc1OC.Cl [GW282449A],100,37,50,100,100,0,97,100,83,100
CCS(=O)(=O)c1ccc(OC)c(Nc2ncc(-c3cccc(F)c3)o2)c1 [GW621970X],93,93,92,76,100,4.1,82,86,67,100
CN(C)CCNC(=O)Nc1ccc(N(C)c2ccnc(Nc3ccc(CS(C)(=O)=O)cc3)n2)cc1.Cl [GW830900A],57,86,77,58,75,1.9,100,56,91,22
CC1=C(C(=O)Nc2ccc3[nH]ncc3c2)C(c2ccc3ccccc3c2)CC(=O)N1 (centres unmarked) [GSK270822A],87,79,74,69,82,70,92,100,100,32
NS(=O)(=O)c1ccc(N/N=C2\C(=O)Nc3ccc(C(=O)NCc4ccncc4)cc32)cc1 [GW300657X],33,100,100,41,87,48,79,35,69,82
COc1cc(N2CCN(C(C)C)CC2)ccc1Nc1nc(Nc2ccc(F)cc2C(=O)NC[C@@H](O)CO)c2cc[nH]c2n1 [GSK1392956A],43,100,100,23,77,96,67,57,77,78
Cl.O=C(Nc1ccc(Oc2ccc3[nH]c(NC(=O)c4ccco4)nc3c2)cc1)Nc1cc(C(F)(F)F)ccc1F [GW683134A],98,96,99,83,100,19,73,82,0.2,27
CC(C)COC(=O)c1ccc2c(c1)/C(=C/Nc1ccc(S(N)(=O)=O)cc1)C(=O)N2 [GW416981X],100,95,92,68,100,21,83,6.4,100,92
CC1=C(C(=O)Nc2ccc3[nH]ncc3c2)C(c2ccc(Cl)c(Cl)c2)CC(=O)N1 (centres unmarked) [GSK299115A],72,73,69,77,89,79,84,88,100,95
O=C(Nc1n[nH]c2nc(-c3ccc(O)cc3)c(Br)cc12)C1CC1 [SB-725317],84,100,100,75,100,28,98,100,100,100
COC(=O)Nc1nc2ccc(Oc3ccc(NC(=O)Nc4cc(C(F)(F)F)ccc4F)cc3)cc2s1.Cl [GW693917A],41,76,78,100,96,15,98,72,6.9,19
